In ChEMBL document CHEMBL1961873, “Compounds: GSK PKIS; Assays: Nanosyn kinase panel” (2012):

Legend:
[1] = target: Glycogen synthase kinase-3 beta (Homo sapiens) (UniProt P49841); details: at 1 µM;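 also: reported values are mean percent inhibition of GSK3B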
[2] = target: Homeodomain-interacting protein kinase 1 (Homo sapiens) (UniProt Q86Z02); details: at 0.1 µM
[3] = target: Homeodomain-interacting protein kinase 1 (Homo sapiens) (UniProt Q86Z02); details: at 1 µM
[4] = target: T1, Homeodomain-interacting protein kinase 4 (Homo sapiens) (UniProt Q8NE63); details: at 0.1 µM
T1 sequence (whole entry): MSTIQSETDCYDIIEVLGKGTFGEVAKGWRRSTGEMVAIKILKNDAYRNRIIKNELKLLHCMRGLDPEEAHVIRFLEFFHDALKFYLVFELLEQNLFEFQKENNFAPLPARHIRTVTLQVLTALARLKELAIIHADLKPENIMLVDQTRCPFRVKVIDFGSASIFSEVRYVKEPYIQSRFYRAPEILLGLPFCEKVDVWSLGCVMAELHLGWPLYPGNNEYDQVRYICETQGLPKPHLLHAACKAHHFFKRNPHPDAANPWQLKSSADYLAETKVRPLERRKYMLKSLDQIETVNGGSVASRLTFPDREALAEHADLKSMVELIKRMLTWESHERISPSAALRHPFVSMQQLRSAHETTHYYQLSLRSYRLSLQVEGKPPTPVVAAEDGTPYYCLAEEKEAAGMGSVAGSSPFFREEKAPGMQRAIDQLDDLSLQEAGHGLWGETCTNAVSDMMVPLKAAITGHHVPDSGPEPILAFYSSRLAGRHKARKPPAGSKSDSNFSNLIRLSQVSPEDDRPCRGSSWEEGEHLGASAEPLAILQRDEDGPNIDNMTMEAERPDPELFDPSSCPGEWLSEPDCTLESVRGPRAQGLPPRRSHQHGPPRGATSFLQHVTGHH

[5] = target: T1, Homeodomain-interacting protein kinase 4 (Homo sapiens); details: at 1 µM
[6] = target: Mitogen-activated protein kinase 9 (Homo sapiens) (UniProt P45984); details: at 0.1 µM
[7] = target: Mitogen-activated protein kinase 9 (Homo sapiens) (UniProt P45984); details: at 1 µM
[8] = target: Mitogen-activated protein kinase 1 (Homo sapiens) (UniProt P28482); details: at 0.1 µM
[9] = target: Mitogen-activated protein kinase 1 (Homo sapiens) (UniProt P28482); details: at 1 µM
[10] = target: Mitogen-activated protein kinase 3 (Homo sapiens) (UniProt P27361); details: at 0.1 µM;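 also: each value is a mean inhibition figure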
Mitogen-activated protein kinase 3 (Homo sapiens), sequence (P27361 whole entry): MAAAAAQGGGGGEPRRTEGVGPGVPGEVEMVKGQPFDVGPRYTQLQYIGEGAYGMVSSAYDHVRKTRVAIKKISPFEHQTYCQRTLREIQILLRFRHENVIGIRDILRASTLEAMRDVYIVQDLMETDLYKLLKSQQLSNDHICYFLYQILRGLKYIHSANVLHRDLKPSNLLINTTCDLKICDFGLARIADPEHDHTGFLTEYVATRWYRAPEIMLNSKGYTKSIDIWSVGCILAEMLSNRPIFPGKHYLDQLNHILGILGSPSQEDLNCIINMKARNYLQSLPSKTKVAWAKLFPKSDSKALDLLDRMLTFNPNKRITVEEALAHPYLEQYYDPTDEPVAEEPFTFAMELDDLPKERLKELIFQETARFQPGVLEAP

Mitogen-activated protein kinase 9 (Homo sapiens), sequence (P45984 whole entry, looked up): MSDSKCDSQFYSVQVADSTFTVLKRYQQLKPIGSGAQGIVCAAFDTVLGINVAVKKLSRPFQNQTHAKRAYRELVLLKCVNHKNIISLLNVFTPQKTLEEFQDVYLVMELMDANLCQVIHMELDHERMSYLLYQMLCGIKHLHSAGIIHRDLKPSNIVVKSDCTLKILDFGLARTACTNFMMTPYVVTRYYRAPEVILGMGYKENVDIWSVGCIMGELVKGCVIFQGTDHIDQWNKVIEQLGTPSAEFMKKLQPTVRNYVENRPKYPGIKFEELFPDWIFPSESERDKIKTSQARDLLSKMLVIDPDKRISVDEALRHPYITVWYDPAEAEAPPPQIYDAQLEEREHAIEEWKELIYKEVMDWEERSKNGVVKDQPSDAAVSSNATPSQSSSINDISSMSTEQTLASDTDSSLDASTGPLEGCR
Mitogen-activated protein kinase 1 (Homo sapiens), sequence (P28482 whole entry): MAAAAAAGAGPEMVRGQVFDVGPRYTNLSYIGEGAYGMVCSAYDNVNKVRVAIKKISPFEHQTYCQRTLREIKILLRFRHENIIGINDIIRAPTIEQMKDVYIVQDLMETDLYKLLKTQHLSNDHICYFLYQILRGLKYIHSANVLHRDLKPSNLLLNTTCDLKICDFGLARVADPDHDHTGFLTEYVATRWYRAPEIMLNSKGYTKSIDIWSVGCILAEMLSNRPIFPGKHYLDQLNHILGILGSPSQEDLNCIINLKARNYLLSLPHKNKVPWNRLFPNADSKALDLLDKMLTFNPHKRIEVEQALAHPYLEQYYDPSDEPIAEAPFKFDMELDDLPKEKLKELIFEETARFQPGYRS
Glycogen synthase kinase-3 beta (Homo sapiens), sequence (P49841 whole entry, looked up): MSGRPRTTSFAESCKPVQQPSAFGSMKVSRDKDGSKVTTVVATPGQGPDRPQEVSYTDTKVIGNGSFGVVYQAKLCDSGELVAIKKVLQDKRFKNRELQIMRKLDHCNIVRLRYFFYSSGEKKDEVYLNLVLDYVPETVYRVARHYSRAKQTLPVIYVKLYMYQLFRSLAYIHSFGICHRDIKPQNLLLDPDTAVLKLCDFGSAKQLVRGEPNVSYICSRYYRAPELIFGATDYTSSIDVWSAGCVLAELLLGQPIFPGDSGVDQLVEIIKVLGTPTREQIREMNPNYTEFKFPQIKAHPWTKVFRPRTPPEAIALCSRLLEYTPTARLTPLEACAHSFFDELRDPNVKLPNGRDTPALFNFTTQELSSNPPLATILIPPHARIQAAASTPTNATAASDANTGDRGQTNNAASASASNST
Homeodomain-interacting protein kinase 1 (Homo sapiens), sequence (Q86Z02 whole entry, looked up): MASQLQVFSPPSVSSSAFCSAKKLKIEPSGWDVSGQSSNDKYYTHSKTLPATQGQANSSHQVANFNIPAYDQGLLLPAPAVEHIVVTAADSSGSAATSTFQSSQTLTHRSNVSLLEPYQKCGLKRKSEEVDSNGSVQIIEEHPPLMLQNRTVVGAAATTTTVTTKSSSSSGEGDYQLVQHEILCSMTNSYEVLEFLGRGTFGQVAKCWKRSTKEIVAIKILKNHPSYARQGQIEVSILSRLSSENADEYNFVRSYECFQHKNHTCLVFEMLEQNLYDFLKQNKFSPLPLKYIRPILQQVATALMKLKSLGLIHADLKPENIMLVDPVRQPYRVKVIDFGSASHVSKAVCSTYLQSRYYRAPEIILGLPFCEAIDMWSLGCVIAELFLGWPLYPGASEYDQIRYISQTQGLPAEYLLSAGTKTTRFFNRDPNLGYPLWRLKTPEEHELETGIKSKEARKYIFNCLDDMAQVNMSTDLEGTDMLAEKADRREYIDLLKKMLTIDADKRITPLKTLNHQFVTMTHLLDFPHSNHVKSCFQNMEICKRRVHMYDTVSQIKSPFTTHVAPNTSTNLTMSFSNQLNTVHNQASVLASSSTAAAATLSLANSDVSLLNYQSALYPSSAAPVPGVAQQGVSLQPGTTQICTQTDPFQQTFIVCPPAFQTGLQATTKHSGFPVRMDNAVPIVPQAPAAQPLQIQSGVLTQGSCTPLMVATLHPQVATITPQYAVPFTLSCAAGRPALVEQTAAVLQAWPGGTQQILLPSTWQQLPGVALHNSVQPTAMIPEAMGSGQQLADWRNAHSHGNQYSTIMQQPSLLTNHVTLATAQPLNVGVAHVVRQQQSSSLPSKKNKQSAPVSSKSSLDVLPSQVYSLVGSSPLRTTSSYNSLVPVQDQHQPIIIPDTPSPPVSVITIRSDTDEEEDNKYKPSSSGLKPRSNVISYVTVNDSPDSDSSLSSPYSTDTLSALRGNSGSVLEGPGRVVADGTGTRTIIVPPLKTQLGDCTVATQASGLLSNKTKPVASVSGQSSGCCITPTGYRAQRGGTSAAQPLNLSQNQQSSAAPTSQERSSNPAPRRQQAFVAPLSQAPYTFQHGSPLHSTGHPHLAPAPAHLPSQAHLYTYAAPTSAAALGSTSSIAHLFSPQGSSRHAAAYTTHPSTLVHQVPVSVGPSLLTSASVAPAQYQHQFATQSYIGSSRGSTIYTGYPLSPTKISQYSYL

Structure (SMILES) | inhibition [1] | inhibition [2] | inhibition [3] | inhibition [4] | inhibition [5] | inhibition [6] | inhibition [7] | inhibition [8] | inhibition [9] | inhibition [10]
CNC(=O)c1cncc(/C=C/c2ccccc2C)c1 | 10.8% | 2.37% | 3.05% | 3.2% | 3.78% | 3.59% | 5.08% | 7.05% | 5.85% | 4.41%
CCn1c(-c2nonc2N)nc2cncc(C(=O)NCCNC)c21 | 42.3% | 0.25% | 10.2% | -0.44% | 3.11% | 4.59% | 4.73% | 6.91% | 6.64% | 6.22%
CS(=O)(=O)CCNCc1ccoc1-c1ccc2ncnc(Nc3ccc(OCc4ccccc4)cc3)c2c1 | 4.28% | -3.84% | 0.14% | 0.57% | 2.87% | 1.1% | 1.84% | 0.72% | 2.14% | 0.52%
Cn1c(-c2nonc2N)nc2cnccc21 | 41.6% | 0.83% | 13.9% | 0.63% | 4.4% | 0.7% | 4.16% | -1.97% | 2.95% | 0.55%
COC(=O)Nc1nc2cc(Oc3ccc(NC(=O)Nc4ccccc4)cc3)ccc2[nH]1 | 8.21% | 0.47% | 2.14% | 3.11% | 2.22% | 3.28% | 3% | 4.54% | 2.22% | 4.71%
CS(=O)(=O)CCNCc1ccc(-c2ccc3ncnc(Nc4ccc(OCc5ccccc5)cc4)c3c2)o1 | 3.37% | -0.23% | 3.06% | 0.8% | 4.91% | 2.23% | 2.48% | 4.02% | 3.85% | 2.1%
COC(=O)Nc1nc2ccc(Oc3ccc(NC(=O)Nc4cc(C(F)(F)F)ccc4F)cc3)cc2s1 | 5.68% | -1.19% | 0.81% | 6.92% | 33.5% | -0.14% | 3.25% | -1.09% | 0.7% | 0.14%
O=C(O[C@H]1CN[C@H](C#Cc2cc3ncnc(Nc4ccc5c(ccn5Cc5cc(F)ccc5F)c4)c3s2)C1)N1CCOCC1 | 5.52% | 0.14% | -1.46% | 0.47% | 2.6% | 5.66% | 5.74% | 3.73% | 5.12% | 4.98%
CC1(C)CC(n2cnc(-c3ccc(F)cc3)c2-c2ccnc(N)n2)CC(C)(C)N1 | 6.07% | -1.4% | -0.7% | -0.06% | 1.62% | -1.22% | 4.24% | -0.07% | -0.08% | 0.44%
Cc1cc(O)cc(C)c1/C=C/c1cncc(C(=O)OC(C)(C)C)c1 | 7.76% | 2.63% | 7.33% | 1.55% | 2.43% | 1.52% | 1.71% | 2.41% | 4.61% | 1.22%
CNC(=O)c1ncccc1Nc1nc(Nc2cc3c(cc2OC)CCCN3C(=O)CN(C)C)nc2[nH]ccc12 | 14.6% | 3.08% | 22.2% | 3.67% | 13.5% | 3.07% | 9.19% | 3.01% | 6.21% | 2.44%
NC(=O)c1ccc2c(-c3ccnc(NCCCO)n3)c(-c3ccc(F)cc3)nn2c1 | 41.3% | 1.65% | 4.85% | 5.71% | 7.94% | 38% | 82.2% | 1.98% | 14.9% | 4.06%
CNC(=O)c1sc(-n2cnc3cc(OC)c(OC)cc32)cc1OCc1ccccc1C(F)(F)F | 3.56% | -0.45% | -1.76% | 1.98% | 7.08% | 2.65% | 4.22% | 5.45% | 6.09% | 3.11%
CS(=O)(=O)CCNCc1ccc(-c2ccc3ncnc(Nc4ccc(OCc5cccc(C(F)(F)F)c5)cc4)c3c2)o1 | 3.05% | -0.56% | 2.78% | 0.9% | 7.06% | 3.75% | 7.64% | 5.63% | 5.84% | 4.22%
N#Cc1ccc2c(-c3ccnc(NC4CC4)n3)c(-c3ccc(F)cc3)nn2c1 | 45.1% | -2.11% | 0.75% | -0.93% | -1.01% | 17.2% | 71.1% | 1.33% | 4.26% | 0.07%
CCS(=O)(=O)c1ccc(OC)c(Nc2ncc(-c3cccc(F)c3)o2)c1 | 4.08% | 1.26% | 23.8% | 4.37% | 30% | 7.66% | 7.11% | 6.33% | 7.09% | 4.68%

Structure (SMILES) | inhibition [1] | inhibition [2] | inhibition [3] | inhibition [4] | inhibition [5] | inhibition [6] | inhibition [7] | inhibition [8] | inhibition [9] | inhibition [10]
CCS(=O)(=O)c1ccc(OC)c(Nc2ncc(-c3cccc(C(C)=O)c3)o2)c1 | 12.4% | 5.49% | 23% | 5.03% | 27.3% | -1.02% | 1.43% | 4.9% | 3.99% | 2.3%
Cc1nnc(-c2cccc(-c3ccc(C(=O)NCC4CC4)cc3)c2)o1 | 11.6% | 4.5% | 4.32% | 2.08% | -0.47% | 3.54% | 6.68% | 2.73% | 5.62% | 5.36%
COc1ccc(-c2nn3ncccc3c2-c2ccnc(Nc3ccc(F)c(F)c3)n2)cc1 | 5% | 3.8% | 4.38% | 1.49% | 1.58% | 7.25% | 23.9% | 4.91% | 5.09% | 3.11%
COc1ccccc1-c1cc(/C=C2\C(=O)Nc3ncc(Br)cc32)cc(Br)c1O | 8.88% | 0.74% | 7.53% | 0.6% | 10.9% | 3.44% | 8.54% | 3.26% | 4.68% | 4.03%
Cc1c2ccc(N(C)c3ccnc(Nc4cccc(S(N)(=O)=O)c4)n3)cc2nn1C | 10.7% | -4.42% | -0.84% | -0.24% | 10.6% | 3.51% | 7.66% | 4.96% | 5.77% | 5.75%
COc1c(C(N)=O)cc(-c2ccc(Cl)cc2)cc1-c1ccc(S(N)(=O)=O)cc1 | 2.65% | -1.29% | -0.59% | 0.4% | 1.94% | 3.46% | 8.22% | 5.87% | 5.86% | 4.58%
CCN1CCC(C(=O)Nc2n[nH]c3nnc(-c4cccc(F)c4F)cc23)CC1 | 88.7% | -1.08% | 2.33% | 0.85% | 4.09% | -0.81% | 1.88% | -0.1% | 0.83% | -2.77%
O=C1Nc2ccccc2/C1=C1\CCc2cc(O)ccc21 | 7.64% | -1.14% | 7.57% | 0.76% | 10.8% | 5.71% | 9.88% | 5.77% | 6.56% | 5.82%
COc1cc(Nc2ncc(-c3ccccc3)o2)cc(OC)c1 | 11.5% | 1.55% | 17.1% | 2.58% | 12.5% | 3.25% | 3.23% | 10.2% | 6.06% | 5.39%
CS(=O)(=O)Nc1ccc(-c2cc(-c3ccccc3)cc(C(N)=O)c2N)cc1 | 3.26% | -3.53% | 2.26% | 0.57% | 2.28% | 0.94% | 1.19% | 4.56% | 2.91% | 2.82%
COc1cccc(Nc2nccc(-c3cnn4ncccc34)n2)c1 | 79% | 88.9% | 92.6% | 56.4% | 87.3% | 9.47% | 46.2% | 2.75% | 26.5% | 1.68%
O=C(O[C@H]1CN[C@H](C#Cc2cc3ncnc(Nc4ccc(OCc5cccc(F)c5)c(Cl)c4)c3s2)C1)N1CCOCC1 | 4.2% | 1.86% | 0.81% | 2.71% | 4.99% | 3.19% | 7.19% | 7.72% | 5.38% | 4.82%
COc1cccc(-n2ncc3c(N/N=C/c4ccc(C(=O)NCCN(C)C)cc4)ncnc32)c1 | 79.4% | 47% | 78.8% | 49.5% | 75.8% | 2.47% | 3.96% | 1.34% | 4.38% | 3.11%
CCOc1ccc2c(-c3ccnc(Nc4cc(OC)cc(C(F)(F)F)c4)n3)cnn2n1 | 28% | 20.1% | 61.9% | 4.81% | 24.3% | 1.36% | 5.36% | 0.19% | 0.63% | 0.36%
CN1CCC(n2cnc(-c3ccc(F)cc3)c2-c2ccnc(NCCO)n2)CC1 | 7.21% | 3.91% | 7.67% | 2.19% | 4.16% | 8.58% | 37.3% | 2.94% | 6.12% | 3.9%
